In paper PMC5540273 (PLoS ONE, 2017):
Several values for one entry are separate records, joined by “and”; a condition that tells them apart may be missing. Equal values may be shown once. Read-outs that look alike come from different tables or passages of the source.

Legend:
PYK2 = tested on: T1, PYK2; details: concentration: 1 μM, replicates: in singlicate, n = 1
T1 construct: gene PTK2B

QSK = details: concentration: 1 μM, replicates: in singlicate, n = 1
RAF1 = details: concentration: 1 μM, replicates: in singlicate, n = 1
RET = details: concentration: 1 μM, replicates: in singlicate; n = 1
RIOK1 = details: concentration: 1 μM, replicates: in singlicate, n = 1
RIOK2 = details: concentration: 1 μM, replicates: in singlicate; n = 1
RIOK3 = details: concentration: 1 μM, replicates: in singlicate; n = 1
RIPK1 = details: concentration: 1 μM, replicates: in singlicate, n = 1
RIPK2 = details: concentration: 1 μM, replicates: in singlicate, n = 1
RIPK4 = details: concentration: 1 μM, replicates: in singlicate, n = 1
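Also: KINOMEscan kinase panel screen.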

| Compound | %Inh (PYK2) [%] | %Inh (QSK) [%] | %Inh (RAF1) [%] | %Inh (RET) [%] | %Inh (RIOK1) [%] | %Inh (RIOK2) [%] | %Inh (RIOK3) [%] | %Inh (RIPK1) [%] | %Inh (RIPK2) [%] | %Inh (RIPK4) [%] | %Inh (PYK2; 1 µM) | %Inh (QSK; 1 µM) | %Inh (RAF1; 1 µM) | %Inh (RIOK1; 1 µM) | %Inh (RIPK1; 1 µM) | %Inh (RIPK2; 1 µM) | %Inh (RIPK4; 1 µM) |
| --- | --- | --- | --- | --- | --- | --- | --- | --- | --- | --- | --- | --- | --- | --- | --- | --- | --- |
| NCC(NC(=O)c1cc(-c2cn[nH]c2)c(-c2ccnc3[nH]ccc23)s1)c1ccccc1.O=C(O)C(F)(F)F.O=C(O)C(F)(F)F (centres unmarked) [GSK1325775] | 0 | 9 | 0 | 18 | 99.4 | 34 | 100 | 19 | 0 | 31 | – | – | – | – | – | – | – |
| NS(=O)(=O)CCc1cccc(Nc2nccc(-c3c(-c4cccc(NC(=O)c5c(F)cccc5F)c4)nn4ccccc34)n2)c1 [GSK336735] | 29 | 0 | 92.8 | 99.9 | 38 | 17 | 26 | 10 | 97.9 | 4 | – | – | – | – | – | – | – |
| Cl.Nc1ncnc2occ(-c3ccc(NC(=O)Nc4cc(C(F)(F)F)ccc4F)cc3)c12 [SB-707548] | 19 | 0 | 78 | 100 | 0 | 0 | 22 | 96 | 42 | 2 | – | – | – | – | – | – | – |
| COc1ccc(Nc2nccc(N3CCC(NC(=O)Nc4cc(C)ccc4C)C3)n2)cc1 (centres unmarked) [GSK1379741] | 7 | 1 | 13 | 52 | 25 | 0 | 0 | 0 | 14 | 8 | – | – | – | – | – | – | – |
| O=C(NOCC1CC1)c1ccc(F)c(F)c1Nc1ccc(I)cc1Cl | 0 | 0 | 0 | 17 | 7 | 0 | 0 | 0 | 0 | 100 | – | – | – | – | – | – | – |
| Cc1cccc(-c2nc(-c3ccc(S(C)(=O)=O)cc3)sc2-c2ccncc2)c1 | 2 | 8 | 25 | 14 | 19 | 27 | 0 | 0 | 59 | 0 | – | – | – | – | – | – | – |
| O=C(NCCNc1ccnc(Nc2ccc(F)cc2)n1)c1cc2ccccc2s1 [GSK1379874] | 29 | 0 | 10 | 0 | 23 | 0 | 24 | 0 | 0 | 18 | – | – | – | – | – | – | – |
| Cc1cccc(-c2nc(Nc3ccc4ncsc4c3)c3ccccc3n2)n1 [GW867588] | 0 | 11 | 0 | 0 | 20 | 31 | 0 | 0 | 5 | 13 | – | – | – | – | – | – | – |
| O=C1NC(=O)C(N2CCc3ccccc32)=C1c1cccc(Cl)c1 [SB-408010] | 12 | 0 | 0 | 4 | 5 | 0 | 30 | 0 | 0 | 0 | – | – | – | – | – | – | – |
| CCCCCc1nc2c(N)ncnc2n1CCCCC [SKF-97255] | 21 | 7 | 11 | 0 | 0 | 0 | 0 | 0 | 22 | 7 | – | – | – | – | – | – | – |
| CC(C)(CN)c1nc(-c2ccc(Cl)c(O)c2)c(-c2ccncc2)[nH]1.O=C(O)C(F)(F)F [SB-477794] | – | – | – | 99.9 | – | 0 | 0 | – | – | – | 0% and 17% | 91.5% and 86% | 98.5% and 95.1% | 0% and 1% | 2% and 0% | 92.7% and 90% | 36% and 5% |
| COc1cc(Nc2nccc(N3CCC(NC(=O)c4cccc(NC(C)=O)c4)C3)n2)cc(OC)c1OC (centres unmarked) [GSK1379754] | 14 | 0 | 0 | 29 | 82 | 5 | 61 | 0 | 0 | 28 | – | – | – | – | – | – | – |
| Cn1ccc2ncnc(Oc3ccc(NC(=O)Nc4ccncc4)c(Cl)c3)c21 | 0 | 0 | 12 | 1 | 0 | 0 | 23 | 0 | 0 | 0 | – | – | – | – | – | – | – |
| Cc1cn2c(=O)cc(N3CCOCC3)nc2n1Cc1cccc(Cl)c1Cl [GSK2334006] | 13 | 0 | 22 | 21 | 56 | 29 | 4 | 0 | 14 | 6 | – | – | – | – | – | – | – |
| CN(C1=C(c2ccccc2)C(=O)NC1=O)c1ccccc1 [SB-334860] | 0 | 0 | 18 | 0 | 0 | 4 | 0 | 30 | 44 | 20 | – | – | – | – | – | – | – |
| CN1c2ccc(NCc3ccc(F)cc3)cc2-c2c(cnn2C)S1(=O)=O | 0 | 10 | 1 | 0 | 10 | 0 | 0 | 3 | 0 | 0 | – | – | – | – | – | – | – |
| Cc1c2ccc(N(C)c3ccnc(Nc4cccc(S(N)(=O)=O)c4)n3)cc2nn1Cc1ccccc1.Cl.Cl [GW787226] | 9 | 0 | 94.5 | 99.9 | 0 | 15 | 0 | 36 | 95.9 | 0 | – | – | – | – | – | – | – |
